From PubChem BioAssay
“And” between values parts separate entries of the source, which are not always exact repeats. Equal values may be shown once. The source made the active and inactive calls.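 Rule for the calls, unless noted: active = compound raises GLP1 secretion from the human gut endocrine cells, with no numeric limit stated; inactive = the rest.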

What was measured:
[1] = stimulators of insulin release from INS-1E, primary screen, cell-based, 5 mM glucose, NPC library (AID 1117329;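 active = compound raises insulin release from rat beta cells at 5 mM glucose, no numeric limit stated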); conditions: rat INS-1E insulin secretion, at 10 µM, stronger effect = higher value
[2] = growth inhibition of GSK3B-pretreated HCT116 cells – cell-based, CellTiter-Glo, 0.2 to 20 µM (AID 1117336;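 active = compounds lowering colon cancer cell viability after pretreatment blocking the GSK3B kinase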); conditions: HCT116 viability after GSK3B inhibitor, at 20 µM, stronger effect = higher value
[3] = inhibition of endothelial tube formation, primary screen, imaging, VEGF stimulated, CD31 staining, tube area, NPC library (AID 1117340;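 active = compound that reduces growth-factor-driven endothelial tube area in a mixed cell culture, no cutoff stated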); conditions: VEGF-stimulated ADSC/ECFC co-culture, at 10 µM, stronger effect = higher value
[4] = glucagon-like peptide 1 release enhancers, primary assay, NCI-H716 cell line, NPC library (AID 1117341); conditions: NCI-H716 cells, at 10 µM, stronger effect = higher value
[5] = HCT116 colon cancer cell growth inhibition, primary screen, CellTiter-Glo luminescence, NPC library (AID 1117342;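 active = compounds that lower survival of HCT116 colon cancer cells in the luminescence readout, no numeric limit stated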); conditions: at 20 µM (top of the series)
[6] = CellTiter-Glo luminescent readout of SW480 viability loss, NPC library primary (AID 1117343;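 active = compounds that lower viability of the colon cancer cells in the luminescence readout, with no numeric limit stated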); conditions: CellTiter-Glo luminescence; at 20 µM (top of the series)
[7] = decreased DLD-1 cellular survival, CellTiter-Glo luminescent readout, NPC compound collection, primary HTS (AID 1117346;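 active = compounds that lower survival of DLD-1 colon cancer cells in the luminescence readout, no cutoff given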); conditions: DLD-1 viability, CellTiter-Glo luminescence; at 20 µM (top of the series)
[8] = modulation of C. elegans fzo-1 (AID 1259413; call rule not given here;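 note: fzo-1 mutant C. elegans worms in liquid wells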); conditions: C. elegans fzo-1 modulator screen, mean read-out; stronger effect = higher value
[9] = differential killing of epithelial or mesenchymal cells, primary screen, imaging, PC-3E GFP, TEM4-18 mCherry, co-culture (AID 1345086;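 active = compounds killing one labelled cell type while sparing the other, by normalised counts and ratio limits, not self-fluorescent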;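 for all read-outs here: cells exposed to compound for 72 h before imaging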;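 for red/green cell ratio (normalised): normalised mesenchymal count divided by normalised epithelial count so high means epithelial killing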); conditions: imaging cell counts, at 1 µM; for red/green cell ratio (normalised): actives lie on both sides, counts scaled to control wells, 1 = unselective
[10] = measured here: epithelial PC-3E GFP cell survival
[11] = measured here: mesenchymal TEM4-18 mCherry cell survival

Structure (SMILES) | insulin secretion stimulation [1] | viability decrease [2] | tube area decrease [3] | GLP1 secretion stimulation [4] | inhibition of viability [5] | viability decrease (inhibition) [6] | viability decrease (inhibition) [7] | mean signal [8] | red/green cell ratio (normalised) [9] | normalised cell number [9, 10] | normalised cell number [9, 11]
Clc1ccc2c(c1)CCc1cccnc1C2=C1CCNCC1 | 37.7% (active) | 50.4% (active) | 9.9% (inactive) | 21.1% (active) | 55.5% (active) | 97.8% (active) | 30% (inactive) | 228 (inactive) | 0.84 (inactive) and 1.39 (inactive) | 1.16 and 0.83 | 0.98 and 1.15
COC(=O)CCc1ccc(OCC(O)CNC(C)C)cc1 (configuration not stated) | 6.9% (inactive) | -7.2% (inactive) | -8.1% (inactive) | -0.5% (inactive) | 18.6% (inactive) | 39.7% (inactive) | 16.8% (inactive) | 266 (inactive) |  |  | 
CCOC(=O)C1=C(C)NC(C)=C(C(=O)OC)C1c1cccc(Cl)c1Cl (configuration not stated) | 3.1% (inactive) | 113% (active) | 58.1% (active) | 5.3% (inactive) | 110% (active) | 139% (active) | 95.6% (active) | 217 (inactive) | 1.08 (inactive) | 1.11 | 1.2
CCc1oc2ccccc2c1C(=O)c1cc(Br)c(O)c(Br)c1 | 4.6% (inactive) | 116% (active) | 101% (active) | 21.4% (active) | 124% (active) | 154% (active) | 101% (active) | 252 (inactive) | 0.88 (inactive) | 1.08 | 0.95
CNCC(O)c1ccc(O)c(O)c1 (configuration not stated) | 5.7% (inactive) | 58.5% (active) | -33.6% (inactive) | 2.7% (inactive) | 29% (inactive) | 58.9% (active) | 17.7% (inactive) | 245 (inactive) |  |  | 
Nc1nc2c(ncn2CCC(CO)CO)c(=O)[nH]1 | -2.4% (inactive) | 0.03% (inactive) | 11.3% (inactive) | 1.1% (inactive) | 6.65% (inactive) | 47.6% (inactive) | -0.57% (inactive) | 282 (inactive) | 1 (inactive) | 0.96 | 0.96
CCOC(=O)C1=C(C)NC(C)=C(C(=O)OCC)C1c1ccccc1/C=C/C(=O)OC(C)(C)C | 0.3% (inactive) | 117% (active) | 101% (active) | -0.4% (inactive) | 124% (active) | 158% (active) | 101% (active) | 249 (inactive) |  |  | 
C[C@H]1COc2c(C3(N)CC3)c(F)cc3c(=O)c(C(=O)O)cn1c23 | -0.9% (inactive) | -4.4% (inactive) | 2.8% (inactive) | 4.2% (inactive) | -19.1% (inactive) | 43.9% (inactive) | 24.9% (inactive) | 269 (inactive) | 1.3 (inactive) and 0.88 (inactive) | 0.98 and 1.07 | 1.28 and 0.94
Cc1[nH]cnc1CN1CCc2c(c3ccccc3n2C)C1=O | 0.5% (inactive) | 10.2% (inactive) | 19.5% (inactive) | 5.1% (inactive) | -1.8% (inactive) | 42.2% (inactive) | 23.8% (inactive) | 241 (inactive) |  |  | 
OCc1cccnc1 | -1.9% (inactive) | -11.1% (inactive) | -10% (inactive) | 1.4% (inactive) | -9.5% (inactive) | -6.5% (inactive) | 7.3% (inactive) | 224 (inactive) |  |  | 
COc1cc2c(cc1OC)C(=O)C(CC1CCN(Cc3ccccc3)CC1)C2 (configuration not stated) | 1.25% (inactive) | 22.6% (inactive) | 17.7% (inactive) | 6.3% (inactive) | 49.6% (inactive) | 69.8% (active) | 38.5% (inactive) | 214 (inactive) | 1.04 (inactive) | 1.04 | 1.09
COCc1c(C(C)C)nc(C(C)C)c(/C=C/[C@@H](O)C[C@@H](O)CC(=O)O)c1-c1ccc(F)cc1 | -0.8% (inactive) | 107% (active) | 107% (active) | 3.1% (inactive) | 112% (active) | 151% (active) | 98.6% (active) | 232 (inactive) |  |  | 
CCN(CC)CCNC(=O)c1cc(Cl)c(N)cc1OC | 3.1% (inactive) | -11.3% (inactive) | 12.6% (inactive) | 0.3% (inactive) | -2.1% (inactive) | -17.7% (inactive) | 6% (inactive) | 245 (inactive) | 1.02 (inactive) | 1.09 | 1.12
CN(C)CC[C@@H](c1ccc(Br)cc1)c1ccccn1 | 81.9% (active) | -41.6% (inactive) | -18.3% (inactive) | 1.6% (inactive) | 27.2% (inactive) | 30.9% (inactive) | 10.2% (inactive) | 234 (inactive) |  |  | 
CC(=O)Nc1ccc(CC(=O)O)cc1 | -2.2% (inactive) | -4.5% (inactive) | 12.1% (inactive) | 0.9% (inactive) | -11% (inactive) | 16.5% (inactive) | -2.4% (inactive) | 292 (inactive) |  |  | 
CC1(C)S[C@@H]2[C@H](N=CN3CCCCCC3)C(=O)N2[C@H]1C(=O)O | -1.6% (inactive) | -5.75% (inactive) | 4.4% (inactive) | -0.7% (inactive) | 15.1% (inactive) | -20.4% (inactive) | -12.8% (inactive) | 245 (inactive) |  |  | 
COC(=O)C1=C(C)NC(C)=C(C(=O)O[C@@H]2CCCN(Cc3ccccc3)C2)[C@@H]1c1cccc([N+](=O)[O-])c1 | 1.9% (inactive) | 110% (active) | 52.9% (active) | -0.5% (inactive) | 109% (active) | 131% (active) | 101% (active) | 249 (inactive) |  |  | 
